These results are taken from PubChem BioAssay (NCATS).

For experiment [1], the target named is Mitogen-activated protein kinase 10 (Mus musculus) (UniProt Q61831). Briefly: JNK3 AlphaScreen Assay (AID 530; active means well fitted curve in either direction with a large enough effect, not every such curve was filed as active;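 further: kinase came from lysate of stimulated human HepG2 cells; signal reports phosphorylation of biotinylated GST-cJun 1-79 at Ser73 with 10 µM ATP; on the % scale 0 is the no-effect control and ±100 the full control effect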). The procedure, abridged: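 Biotinylated GST-cJun(1-79) served as substrate for JNK3 in HepG2 lysates stimulated with IL-1beta and TNF-alpha. ATP was 10 uM final, pH 7.6. Ser73 phosphorylation was quantified by AlphaScreen (680 nm excitation).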
The nature of experiment [2]: qHTS Assay for Lipid Storage Modulators (AID 1519; calls by dose curve; on activity change, negative = inhibition: on the % scale 0 is the no-effect control and ±100 the full control effect). As to conditions: Drosophila S3 cells, BODIPY lipid droplet/cell ratio, laser cytometry, cells loaded with oleic acid; for activity change, negative = inhibition: at 57.5 µM (top of the series). The gist of the method: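 Cells seeded at 5,000 per well were treated with compounds over a concentration series and loaded with oleic acid (400 uM, as added). Lipid droplet fluorescence (488 nm excitation, 500-530 nm channel) was read by laser-scanning cytometry and normalized to 20 uM Triacsin C.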
(In general: In qHTS, concentration-response curves come from the screen itself.)

Experiment [3] addresses ATP-dependent 6-phosphofructokinase (Trypanosoma brucei brucei) (UniProt O15648). As to the kind of experiment: qHTS Assay to Find Inhibitors of T. brucei phosphofructokinase: hit validation (AID 492961).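 Further: luminescence reports ADP formed as PFK phosphorylates fructose-6-phosphate with ATP; on the % scale 0 is the no-effect control and ±100 the full control effect.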 The procedure, abridged:
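Reaction: 0.1 M triethanolamine pH 8.0, 5 mM MgCl2, F6P 0.5 mM, ATP 0.1 mM, PFK 1.25 nM, 45 min RT. Read-out: ADP-Glo luminescence. Analysis: concentration-response fits, classed by r2 and efficacy.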

Experiment [4] addresses Ubiquitin carboxyl-terminal hydrolase 1 (Homo sapiens) (UniProt O94782). As to the kind of experiment: Inhibitors of USP1/UAF1: Pilot qHTS (AID 504865).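 Further: rhodamine fluorescence freed from ubiquitin-rhodamine substrate followed over time; top concentration of the series differs between compounds; on the % scale 0 is the no-effect control and ±100 the full control effect; nearly all actives have a fitted effect of over 35% in size.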 The procedure, abridged:
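USP1/UAF1 complex at 1 nM preincubated 15 min at room temperature with compound, then Ub-Rho substrate added at 150 nM final. Fluorescence (480/540 nm) read kinetically in 50 mM HEPES pH 7.8, 0.5 mM EDTA, 1 mM TCEP, 0.1 mg/ml BSA, 0.01% Tween-20.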

Experiment [5] has as its target Luciferin 4-monooxygenase (Photinus pyralis) (UniProt P08659). As to the kind of experiment: Biochemical firefly luciferase enzyme assay for NPC (AID 624030).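 Further: purified P. pyralis luciferase at 10 nM with luciferin and ATP substrate; 0% = DMSO and -100% = full luciferase inhibition by PTC124 control; nearly all actives have a fitted effect of over 70% in size.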 The gist of the method:
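Counter-screen for direct inhibition of the luciferase enzyme by approved-drug library compounds, run at 10 nM enzyme in 50 mM Tris acetate (final). Luminescence was read within 5 min of enzyme-buffer addition and normalized to PTC124 versus DMSO (0%).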

The nature of experiment [6]: qHTS profiling for inhibitors of Plasmodium falciparum proliferation (AID 504749). Further: potency means the concentration at half of the fitted maximal effect.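 On activity, negative = inhibition: 0% = DMSO vehicle and full inhibition = artemisinin control.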 On all read-outs here: nearly all actives have a fitted effect of over 60% in size. To be noted: P. falciparum in erythrocytes, SYBR Green DNA, 72 h; for activity, negative = inhibition: at 28.7 µM (top of the series). The procedure, abridged: (§1)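 Fluorescence of SYBR Green-bound parasite DNA, read at 485/535 nm, served as the growth measure. Infected erythrocytes were cultured with compound 72 h; artemisinin (0.29 uM) and DMSO wells defined the normalization range.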

The test system of experiment [7] is AS120. Described as above. To be noted: P. falciparum in erythrocytes, SYBR Green DNA, 72 h; series mostly up to 12.8 µM. The gist of the method: as §1
Experiment [8] deals with C2A. The experiment is described as above. To be noted: P. falciparum in erythrocytes, SYBR Green DNA, 72 h; series mostly up to 12.8 µM. The procedure, abridged: as §1
Experiment [9] has as its system CP191. Described as above. To be noted: P. falciparum in erythrocytes, SYBR Green DNA, 72 h; series mostly up to 12.8 µM. The gist of the method:
as §1

The test system of experiment [10] is CP217. The description is as above. To be noted: P. falciparum in erythrocytes, SYBR Green DNA, 72 h; series mostly up to 12.8 µM. The gist of the method: as §1
In experiment [11] the test system is CP305. The description is as above. To be noted: P. falciparum in erythrocytes, SYBR Green DNA, 72 h; series mostly up to 12.8 µM. The procedure, abridged: as §1
Experiment [12] concerns CP329. The experiment is described as above. To be noted: P. falciparum in erythrocytes, SYBR Green DNA, 72 h; series mostly up to 12.8 µM. The procedure, abridged: as §1
For experiment [13], the system named is ECU. The description is as above. As to conditions: P. falciparum in erythrocytes, SYBR Green DNA, 72 h; series mostly up to 12.8 µM. The gist of the method: as §1
The subject of experiment [14] is FAB9. The experiment is described as above. As to conditions: P. falciparum in erythrocytes, SYBR Green DNA, 72 h; series mostly up to 12.8 µM. The procedure, abridged: as §1
In experiment [15] the test system is N140. The description is as above. To be noted: P. falciparum in erythrocytes, SYBR Green DNA, 72 h; series mostly up to 12.8 µM. The procedure, abridged: as §1
Experiment [16] has as its system PC15. The experiment is described as above. As to conditions: P. falciparum in erythrocytes, SYBR Green DNA, 72 h; series mostly up to 12.8 µM. The procedure, abridged:
as §1

Experiment [17] concerns PC49. The experiment is described as above. As to conditions: P. falciparum in erythrocytes, SYBR Green DNA, 72 h; series mostly up to 12.8 µM. The gist of the method: as §1
Experiment [18] relates to TAB165. The description is as above. As to conditions: P. falciparum in erythrocytes, SYBR Green DNA, 72 h; series mostly up to 12.8 µM. The gist of the method: as §1
Setting [19] is: measured here: cell count channel max response.
The mark [20] stands for this setting: measured here: lipid channel max response.

Records with an inconclusive call do not appear. Calls of active or inactive are those of the source. Unless noted, the call rests on the fitted dose curve; in most records, active means well fitted curve in the direction sought with a large enough effect; inconclusive means small, poorly fitted or top-dose-only effect, or another doubt; inactive means no such curve, though single readings can be large; an effect the other way counts as inactive or inconclusive.

Ubiquitin carboxyl-terminal hydrolase 1 (Homo sapiens), sequence (O94782 whole entry, looked up): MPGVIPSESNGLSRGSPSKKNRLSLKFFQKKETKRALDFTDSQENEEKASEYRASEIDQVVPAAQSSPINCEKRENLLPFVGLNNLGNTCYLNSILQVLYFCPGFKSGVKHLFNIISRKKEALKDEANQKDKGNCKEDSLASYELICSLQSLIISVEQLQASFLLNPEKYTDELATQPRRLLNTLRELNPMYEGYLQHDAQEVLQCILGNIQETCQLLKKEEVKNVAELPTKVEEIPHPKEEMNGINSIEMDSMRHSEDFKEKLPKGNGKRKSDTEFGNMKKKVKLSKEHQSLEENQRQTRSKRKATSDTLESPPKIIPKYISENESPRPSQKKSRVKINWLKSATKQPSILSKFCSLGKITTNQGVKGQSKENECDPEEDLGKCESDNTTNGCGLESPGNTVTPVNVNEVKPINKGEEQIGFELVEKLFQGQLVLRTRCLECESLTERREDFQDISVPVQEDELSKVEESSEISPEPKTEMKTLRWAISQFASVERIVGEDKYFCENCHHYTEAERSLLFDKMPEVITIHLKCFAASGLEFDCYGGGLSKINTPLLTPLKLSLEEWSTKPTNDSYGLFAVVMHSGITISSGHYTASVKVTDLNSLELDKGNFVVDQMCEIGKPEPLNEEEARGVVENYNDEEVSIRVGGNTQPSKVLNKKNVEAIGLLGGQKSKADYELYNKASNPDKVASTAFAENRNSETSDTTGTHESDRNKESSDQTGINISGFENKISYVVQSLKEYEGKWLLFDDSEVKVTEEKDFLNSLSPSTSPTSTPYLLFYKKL
Luciferin 4-monooxygenase (Photinus pyralis), sequence (P08659 whole entry, looked up): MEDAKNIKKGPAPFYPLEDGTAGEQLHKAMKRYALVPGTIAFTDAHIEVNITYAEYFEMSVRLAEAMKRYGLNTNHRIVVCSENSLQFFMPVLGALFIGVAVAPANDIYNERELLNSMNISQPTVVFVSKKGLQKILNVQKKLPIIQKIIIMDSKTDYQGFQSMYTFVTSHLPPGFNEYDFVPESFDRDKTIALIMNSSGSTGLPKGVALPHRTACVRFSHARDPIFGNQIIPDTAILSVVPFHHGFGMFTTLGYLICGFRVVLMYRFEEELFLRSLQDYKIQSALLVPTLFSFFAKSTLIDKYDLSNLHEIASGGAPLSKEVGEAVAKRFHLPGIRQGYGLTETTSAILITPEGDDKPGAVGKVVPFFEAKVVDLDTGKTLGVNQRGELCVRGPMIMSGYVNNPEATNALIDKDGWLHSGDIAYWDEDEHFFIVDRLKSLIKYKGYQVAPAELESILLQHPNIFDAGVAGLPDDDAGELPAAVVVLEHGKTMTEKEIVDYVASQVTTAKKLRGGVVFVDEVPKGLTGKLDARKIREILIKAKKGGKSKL
ATP-dependent 6-phosphofructokinase (Trypanosoma brucei brucei), sequence (O15648 whole entry, looked up): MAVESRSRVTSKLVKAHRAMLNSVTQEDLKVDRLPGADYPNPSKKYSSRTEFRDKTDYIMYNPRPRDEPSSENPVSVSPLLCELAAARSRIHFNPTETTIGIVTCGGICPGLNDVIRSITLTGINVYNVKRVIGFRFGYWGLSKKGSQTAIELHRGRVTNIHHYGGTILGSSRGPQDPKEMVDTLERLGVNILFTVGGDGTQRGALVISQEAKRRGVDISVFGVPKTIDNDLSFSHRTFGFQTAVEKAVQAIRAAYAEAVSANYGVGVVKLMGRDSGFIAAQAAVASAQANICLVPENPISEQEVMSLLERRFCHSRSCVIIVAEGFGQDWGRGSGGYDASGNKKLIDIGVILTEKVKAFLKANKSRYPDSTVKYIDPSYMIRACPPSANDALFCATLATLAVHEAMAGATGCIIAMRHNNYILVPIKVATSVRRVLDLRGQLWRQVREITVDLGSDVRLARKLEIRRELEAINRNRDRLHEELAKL

For the compound `C[C@]1(c2ccccc2)OC(C(=O)O)=CC1=O`, the Potency result in [1], in [4], in [5], in [7], in [8] and in experiment [9] was “inactive” throughout. Further, the Potency entry in [10], in [11], in experiment [12], in [13], in [14] and in [15] was “inactive” in each case. The Potency result in experiment [16], in experiment [17] and in experiment [18] was “inactive” each time. Moreover, the activity change, negative = inhibition in experiment [2] was -2% (inactive). Moreover, the max response was -4.61% in [2] (setting [19]) and -6.08% in [2] (setting [20]). The compound was classed as inactive in experiment [3]. Moreover, the activity, negative = inhibition in [6] (parasite line A) was 4.24% (inactive); in [6] (parasite line B), 8.18% (inactive).

Turning to `Cc1cc(O)c(C=O)c2c1C(=O)Oc1c(COC(=O)/C=C/C(=O)O)c(O)c(C(=O)O)c(C)c1O2`, the activity change, negative = inhibition in [2] is 4.28% (inactive). The max response in experiment [2] (setting [19]) is 6.76%; in [2] (setting [20]), 3.61%.

With `CO[C@]12C(COC(N)=O)C3=C(C(=O)C(C)=C(N)C3=O)N1CC1NC12` (stereo not given in full), in [2], the activity change, negative = inhibition was 3.3% (inactive). Also, the values for the max response in [2] (setting [19]) and in [2] (setting [20]) were 5.7% and 11.5%, respectively. The result in experiment [3] was inactive. In experiment [5], the Potency result was “inactive”. In addition, the Potency in experiment [6] (parasite line A) was 1260 nM (active); in experiment [6] (parasite line B), 1260 nM (active); in experiment [7], 562 nM (active); in experiment [8], 1260 nM (active); in [9] it was 891 nM (active); in experiment [10], 1780 nM (active). Further, the Potency is 1410 nM (active) in experiment [13]; 5010 nM (active) in [14]; 631 nM (active) in experiment [15]; 1410 nM (active) in experiment [16]; 3550 nM (active) in experiment [17]; 447 nM (active) in experiment [18].

For the compound `CCOC(=O)C1=CC(OC(CC)CC)C(NC(C)=O)C(N)C1` (stereo not given), the activity change, negative = inhibition in [2] was 11.6% (inactive). Besides, the max response was 14.9% in experiment [2] (setting [19]) and 27.8% in experiment [2] (setting [20]). Besides, the result in experiment [3] was inactive. Besides, the Potency entry in experiment [4], in experiment [5], in [7], in experiment [8], in experiment [9] and in experiment [10] was “inactive” throughout. The Potency result in experiment [11], in experiment [12], in experiment [13], in [14], in experiment [15] and in experiment [16] was “inactive” each time. For the same compound, the Potency entry in experiment [17] and in experiment [18] was “inactive” each time. In addition, the activity, negative = inhibition in [6] (parasite line A) is 0.564% (inactive); in [6] (parasite line B), -0.576% (inactive).

For the compound `NC(C(=O)O)[C@@H]1CC(Cl)=NO1` (stereo not given in full), the activity change, negative = inhibition in [2] was 6.89% (inactive). The max response in experiment [2] (setting [19]) is 16.9%; in experiment [2] (setting [20]), 29%. Besides, the result in [3] was inactive. Besides, the Potency entry in experiment [4] and in experiment [5] was “inactive” in each case. Moreover, the Potency in [6] (parasite line A) is 1260 nM (active); in experiment [6] (parasite line B) it was 2820 nM (active); in [7], 1780 nM (active); in [8], 1120 nM (active); in experiment [9], 2510 nM (active); in experiment [10], 1120 nM (active). Further, the Potency in experiment [11] was 1510 nM (active); in experiment [12], 3010 nM (active); in experiment [13] it was 2240 nM (active); in experiment [14] it was 2820 nM (active); in experiment [15], 1260 nM (active); in [16], 3160 nM (active). In addition, the Potency in [18] is 1000 nM (active).
